Assay results as given in PubChem BioAssay (NCI).
About 79,000 compounds went through this panel and 15% of them were active in at least one assay; those are over-represented in the sample as a whole. Cut-off read from the data, not from the text of the source: active = growth inhibition above about 70%; inactive = the rest.

Columns and labels:
[1] = NCI Yeast Anticancer Drug Screen. Data for the rad50 strain (AID 155);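 note: 0% = growth of vehicle-only cultures of the same strain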; details: S. cerevisiae rad50 strain growth inhibition; at 50.0 µM; stronger effect = higher value
Method in brief: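 Compounds were tested on a yeast strain with an engineered DNA damage repair alteration; the reported value is growth inhibition normalised to vehicle treatment.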

[2] = NCI Yeast Anticancer Drug Screen. Data for the mec2-1 strain (AID 157); details: S. cerevisiae mec2-1 strain, at 50.0 µM, stronger effect = higher value
Method in brief: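 Readout is yeast growth inhibition, normalised to vehicle-treated controls, in the mec2-1 strain exposed to compound.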

[3] = NCI Yeast Anticancer Drug Screen. Data for the sgs1 mgt1 strain (AID 161);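 note: 0% = growth of cultures given vehicle only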; details: S. cerevisiae sgs1 mgt1 strain, at 50.0 µM, stronger effect = higher value
Method in brief: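 Compounds are added to genetically altered yeast, and growth is compared with cultures given vehicle alone to give percent inhibition.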

[4] = NCI Yeast Anticancer Drug Screen. Data for the cln2 rad14 strain (AID 165);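 note: 0% = growth equal to vehicle treated cultures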; details: S. cerevisiae cln2 rad14 strain, at 50.0 µM, stronger effect = higher value
Method in brief: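 Relative to vehicle controls, growth inhibition of compound-treated cln2 rad14 yeast was recorded.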

[5] = NCI Yeast Anticancer Drug Screen. Data for the bub3 strain (AID 167); details: S. cerevisiae bub3 mutant strain, at 50.0 µM, stronger effect = higher value
Method in brief: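 Growth of a checkpoint-deficient yeast mutant is measured after compound exposure. Values represent inhibition relative to vehicle.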

[6] = NCI Yeast Anticancer Drug Screen. Data for the mlh1 rad18 strain (AID 175); details: S. cerevisiae mlh1 rad18 strain growth inhibition; at 50.0 µM; stronger effect = higher value
Method in brief: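 Test agents were incubated with a yeast strain of defined genotype (DNA damage repair defect). Inhibition of growth was derived by comparison with vehicle-exposed cultures.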

Measured: growth inhibition

c1ccc2cc(B(c3cccc4ccccc34)c3cccc4ccccc34)ccc2c1
inactive: [1] 14% | [2] -8.75% | [3] -8.4% | [4] -25.6% | [5] -2.25% | [6] -23.9%

O=[N+]([O-])c1ccc2[nH]c(=S)n(/C=C(/c3ccccc3)S(=O)Cc3ccccc3)c2c1 (stereo unspecified)
inactive: [1] -2.45% | [2] -22.6% | [3] -18.7% | [4] -3.15% | [5] -12% | [6] -5.15%

O=C1C2C(C(=O)N1c1ccccc1)C1(c3cccnc3)NC(=O)C2(Cc2cccnc2)c2ccccc21 (stereo unspecified)
inactive: [1] 12.6% | [2] -5.85% | [3] 8.95% | [4] 19.7% | [5] -1.55% | [6] 13.5%

O=c1cc(Nc2ccccc2)c2ccccc2[nH]1
inactive: [1] -3.3% | [2] -20.1% | [3] 7.3% | [4] 12.6% | [5] -15.3% | [6] 23.3%

O=C1OC(=Nc2ccccc2Cl)c2ccccc21
inactive: [1] -21.6% | [2] -21.5% | [3] -5.05% | [4] -9.1% | [5] 14.5% | [6] 18.3%

CCC(=O)CC(C)=O.CCC(=O)CC(C)=O.[Cu]
inactive: [1] -10.3% | [2] 19.4% | [3] 5.5% | [4] -31% | [5] -2.2% | [6] 14.2%

Cc1ccc([N+](=O)[O-])cc1NC(=O)N(C)Cc1ccc(Cl)cc1
inactive: [1] 5.5% | [2] 24.2% | [3] -12.2% | [4] -5.35% | [5] -5.4% | [6] -8.9%

CN(C)c1nc(Cl)c2c(-c3ccccc3)c(-c3ccccc3)oc2n1
inactive: [1] -0.6% | [2] 3% | [3] 10.5% | [4] 16.1% | [5] 24.6% | [6] -25.1%

O=C(O)c1ccc2sc3ccccc3c(=O)c2c1
inactive: [1] 14.9% | [2] 32.8% | [3] 33.3% | [4] -21.2% | [5] 21.7% | [6] 39%

CC(=O)OCC12CCC(O1)C1C(=O)OC(=O)C12 (stereo unspecified)
inactive: [1] -3.85% | [2] -2.25% | [3] -9.2% | [4] -3.4% | [5] -11.1% | [6] 1.05%

O=C(NC(Cc1ccc(O)cc1)C(=O)O)SCc1ccccc1 (stereo unspecified)
inactive: [1] -25.6% | [2] 21% | [3] 22.9% | [4] -52.5% | [5] 22.9% | [6] -12%

CC1S/C(=N\N=C\c2ccc(Cl)cc2)N=C1c1c(O)c2ccccc2oc1=O (stereo unspecified)
inactive: [1] 13.2% | [2] 52% | [3] 57.4% | [4] -7.5% | [5] 7.65% | [6] 45.9%

CC1=NN(C(=O)CC(=O)Nc2cccc(C)c2)C(=O)C1N=Nc1ccc(C(=O)O)cc1 (stereo unspecified)
inactive: [1] -33.9% | [2] 5.95% | [3] 12.6% | [4] -11.7% | [5] -2.7% | [6] 25.9%

C/C(=N\NC(=S)N1CCCC1)c1ccc[nH]1
inactive: [1] -6.55% | [2] 3.05% | [3] -0.05% | [4] -11.6% | [5] -7.75% | [6] -2.3%

O=C(N/N=C/c1ccccn1)c1ccccc1
inactive: [1] -1.2% | [2] 23.6% | [3] 10.7% | [4] 19.1% | [5] 13.3% | [6] 3.55%

Nc1nc2c(C(=O)NCc3cccs3)nnn2c2cccc(Cl)c12
inactive: [1] -6.25% | [2] -1.45% | [3] -5.35% | [4] 4.2% | [5] -20.3% | [6] 7.05%

Cc1ccsc1/C=N/Nc1nncc2ccccc12
inactive: [1] 20.3% | [2] 5.35% | [3] 20.6% | [4] 9.05% | [5] 30.4% | [6] 9.7%

O=C(/C=C(/CC(=O)c1ccccc1)C(=O)c1ccccc1)c1ccccc1
inactive: [1] -13.1% | [2] -22.9% | [3] -11.2% | [4] -22.1% | [5] -10.5% | [6] -30.8%

COC(=O)C(Cc1nc2ccccc2[nH]c1=O)C(NO)C(=O)Nc1c(Cl)cc([N+](=O)[O-])cc1Cl (stereo unspecified)
inactive: [1] -3.85% | [2] -7.4% | [3] 36.6% | [4] 10.2% | [5] 22.2% | [6] -1.75%

O=[N+]([O-])c1cccc(N=Nc2ccccc2)c1
inactive: [1] -4.25% | [2] -10.3% | [3] -22.3% | [4] 18.7% | [5] -21.6% | [6] -0.95%

CC(C)(O)C(c1ccccc1)S(=O)(=O)O (stereo unspecified)
inactive: [1] -2.5% | [2] -18.6% | [3] -0.3% | [4] -27.4% | [5] -0.45% | [6] 48.5%
